Source: ChEMBL document CHEMBL1157539, “Thousands of chemical starting points for antimalarial lead identification” (Nature, 2010)

Tests used:
Format in all cases: functional
[1] = tested on: Plasmodium falciparum; test: GSK_TCMDC: Inhibition of Plasmodium falciparum 3D7 in whole red blood cells, using parasite LDH activity as an index of growth. Test compounds present at 2uM
[2] = tested on: Plasmodium falciparum; test: GSK_TCMDC: Inhibition of Plasmodium falciparum Dd2 in whole red blood cells, using parasite LDH activity as an index of growth. Test compounds present at 2uM
[3] = tested on: HepG2; test: GSK_TCMDC: Percent inhibition of human HepG2 cell line. Test compounds present at 10uM.

Cc1cc(N[C@@H](Cc2ccccc2)C(=O)NCCOc2ccccc2)nc(NCC2CCCCC2)n1.O=C(O)C(F)(F)F
Inhibition [1]: 100%
Inhibition [2]: 75%
Inhibition [3]: 30%

CCn1c(SC)nnc1C1CCCN(CC(=O)Nc2nc3ccc(OC)cc3s2)C1 (configuration not stated)
Inhibition [1]: 97%
Inhibition [2]: 81%
Inhibition [3]: 0%

NCCCCNc1cc(-c2ccnc(Nc3cccc(Cl)c3)n2)ccn1
Inhibition [1]: 94%
Inhibition [2]: 91%
Inhibition [3]: 46%

CCCCCCC(C)c1cc(O)c2c(c1)OC(=O)CC2(CC)c1ccccn1.Cl (configuration not stated)
Inhibition [1]: 100%
Inhibition [2]: 0%
Inhibition [3]: 15%

CCCc1cc(N2CCC(c3ccccc3)(N3CCCCC3)CC2)nc(Nc2ccc(OC)cc2)n1
Inhibition [1]: 81%
Inhibition [2]: 28%
Inhibition [3]: 13%

Cc1cccc2nc(-c3cccc(-c4cccc(NC(=O)c5cn(C)c(=O)n5C)c4)c3)[nH]c12
Inhibition [1]: 99%
Inhibition [2]: 80%
Inhibition [3]: 5%

CC(C)Cn1c(Sc2ccc(C#N)c([N+](=O)[O-])c2)nnc1-c1cccc(Cl)c1
Inhibition [1]: 98%
Inhibition [2]: 95%
Inhibition [3]: 24%

O=C(Nc1cc(Cl)ccc1-n1cncn1)C1(c2ccccc2)CC1
Inhibition [1]: 98%
Inhibition [2]: 91%
Inhibition [3]: 3%

CCC(CC)n1c(COC)cc2c3c(N)nc(N)nc3ccc21
Inhibition [1]: 95%
Inhibition [2]: 0%
Inhibition [3]: 71%

CCOc1c(Br)cc(Br)cc1CNCCCCNc1nc2ccccc2[nH]1
Inhibition [1]: 100%
Inhibition [2]: 37%
Inhibition [3]: 25%

COc1cc(C(=O)NC2CCN(Cc3ccccc3)CC2)ccc1-c1nc2cc(Cl)c(Cl)cc2[nH]1
Inhibition [1]: 100%
Inhibition [2]: 100%
Inhibition [3]: 14%

S=C(NCCc1ccccc1)Nc1ccc2ncsc2c1
Inhibition [1]: 96%
Inhibition [2]: 3%
Inhibition [3]: 0%

O=C(/C=C/c1ccc(Cl)c(Cl)c1)NC1CCC(CN2CCC(c3nc4ccccc4n3CCCO)CC2)CC1 (configuration not stated)
Inhibition [1]: 99%
Inhibition [2]: 28%
Inhibition [3]: 28%

Cl.NOCCCOc1ccc(Cl)cc1
Inhibition [1]: 98%
Inhibition [2]: 0%
Inhibition [3]: 12%

CCC(=O)c1c(C)n(-c2ncnc3c2nc(C)n3-c2ccc(C)cc2C)c2ccccc12
Inhibition [1]: 96%
Inhibition [2]: 78%
Inhibition [3]: 0%

CC(C)(C)C1=CC(=NNC(=O)c2ccncc2)C=C(C(C)(C)C)C1=O
Inhibition [1]: 99%
Inhibition [2]: 99%
Inhibition [3]: 47%

COc1cc(C(=O)N2CCOC(CCN3CCc4c(c5ccccc5n4C)C3)(c3ccc(Cl)c(Cl)c3)C2)cc(OC)c1OC (configuration not stated)
Inhibition [1]: 87%
Inhibition [2]: 68%
Inhibition [3]: 16%

CCC(CC)(Cc1ccccc1)NC(=O)[C@H](CC1CCCCC1)Nc1ccc(C#N)c2ccccc12.O=C(O)C(F)(F)F
Inhibition [1]: 95%
Inhibition [2]: 76%
Inhibition [3]: 4%

COc1cc(CNC[C@@H](O)[C@H](Cc2ccccc2)NC(=O)c2cc(OC(C)C)cc(N3CCCS3(=O)=O)c2)cc(OC)c1.Cl
Inhibition [1]: 97%
Inhibition [2]: 72%
Inhibition [3]: 0%

CS(=O)(=O)CCNCc1cccc(-c2cc3c(Nc4ccc(OCc5cccc(F)c5)c(Cl)c4)ncnc3s2)c1.O=C(O)C(F)(F)F
Inhibition [1]: 100%
Inhibition [2]: 97%
Inhibition [3]: 5%

CCOc1ccc(Nc2ccc3nonc3c2S(=O)(=O)Nc2ccc(OCC)cc2)cc1
Inhibition [1]: 100%
Inhibition [2]: 93%
Inhibition [3]: 6%

O=c1cnc2ccc(F)cc2n1CCN1CCC(NCc2cc(-c3ccccc3)cs2)CC1
Inhibition [1]: 91%
Inhibition [2]: 14%
Inhibition [3]: 0%

CC(C)CC(=O)Nc1cc(=O)[nH]c2nc(-c3ccccc3)nn12
Inhibition [1]: 89%
Inhibition [2]: 85%
Inhibition [3]: 0%

Nc1c(Cl)cc(C(O)CNCCCCCOCCc2ccc3occc3c2)cc1Cl (configuration not stated)
Inhibition [1]: 99%
Inhibition [2]: 74%
Inhibition [3]: 0%

Cc1nc2ccccn2c1C1(O)C(=O)Nc2c(Cl)cc(Cl)cc21 (configuration not stated)
Inhibition [1]: 95%
Inhibition [2]: 62%
Inhibition [3]: 0%

Clc1ncccc1-c1nc(NCCC(c2ccccc2)c2ccccc2)no1
Inhibition [1]: 94%
Inhibition [2]: 82%
Inhibition [3]: 12%

COc1ccc(-n2nc(C(=O)NCCC3=CCCCC3)c3ccccc3c2=O)cc1
Inhibition [1]: 94%
Inhibition [2]: 59%
Inhibition [3]: 0%

COC(=O)COc1cc(C(=O)NCCCCN2CCC(c3ccc4c(c3OC)CCCC4)CC2)ccc1-c1ccc(Cl)cc1
Inhibition [1]: 97%
Inhibition [2]: 21%
Inhibition [3]: 32%

COc1cc(Nc2nccc(N3CCC(NC(=O)Nc4cc(C)ccc4C)C3)n2)cc(OC)c1OC (configuration not stated)
Inhibition [1]: 91%
Inhibition [2]: 52%
Inhibition [3]: 13%

CN(C)CCCOc1ccc(CN2CC[C@H](NC(=O)c3ccc(Cl)c(Cl)c3)C2)cc1Br.O=C(O)C(F)(F)F
Inhibition [1]: 100%
Inhibition [2]: 34%
Inhibition [3]: 11%

Cc1ccc(O)cc1Nc1ccnc2cc(-c3ccccn3)ccc12.Cl [GW440139A]
Inhibition [1]: 97%
Inhibition [2]: 98%
Inhibition [3]: 6%

CN1CCC(NCc2ccc(-c3ccc(S(=O)(=O)NCc4ccccc4)s3)cc2)CC1.O=C(O)C(F)(F)F
Inhibition [1]: 99%
Inhibition [2]: 95%
Inhibition [3]: 77%

Cc1ccccc1Nc1nc(NCCc2ccccc2)nc2ccccc12
Inhibition [1]: 82%
Inhibition [2]: 18%
Inhibition [3]: 32%

c1ccc(-c2nc(NCCCn3ccnc3)cc(-c3ccncc3)n2)cc1
Inhibition [1]: 100%
Inhibition [2]: 100%
Inhibition [3]: 42%

Cc1cccc2nc(-c3ccc(-c4cccc(NC(=O)COc5ccccc5C(N)=O)c4)s3)[nH]c12
Inhibition [1]: 99%
Inhibition [2]: 19%
Inhibition [3]: 80%

O=c1nc(C=Cc2ccc(Br)cc2)oc2ccccc12
Inhibition [1]: 97%
Inhibition [2]: 66%
Inhibition [3]: 0%

Cc1c(C)n(Cc2ccccc2)c2ncnc(OC3CCN(CC(=O)NCC4CC4)CC3)c12
Inhibition [1]: 92%
Inhibition [2]: 79%
Inhibition [3]: 17%

Cl.Nc1ccc(Nc2ccnc3ccc(C(F)(F)F)cc23)cc1O
Inhibition [1]: 98%
Inhibition [2]: 59%
Inhibition [3]: 1%

O=C(O)C(F)(F)F.c1ccc(CN2CCC(NCc3ccccc3-c3cccc(CNC4CCCC4)c3)CC2)cc1
Inhibition [1]: 100%
Inhibition [2]: 59%
Inhibition [3]: 35%

O=C(Nc1ccc(Br)cc1)c1cc(Br)ccc1NS(=O)(=O)c1cc(C(F)(F)F)cc(C(F)(F)F)c1
Inhibition [1]: 85%
Inhibition [2]: 67%
Inhibition [3]: 68%

O=C(Cc1ccccc1)NC(c1ccccc1)c1ccc2cccnc2c1O (configuration not stated)
Inhibition [1]: 89%
Inhibition [2]: 61%
Inhibition [3]: 49%

COc1ccc(C(C(=O)NC2CCN(C[C@H](O)c3ccnc4ccc(OC)cc34)CC2)N2CCN(c3ccc(F)cc3)CC2)cc1 (some centres not stated)
Inhibition [1]: 97%
Inhibition [2]: 86%
Inhibition [3]: 16%

CC(C)CCN1CCCN(Cc2cccc(NC(=O)c3cc4ccccc4s3)c2)CC1.O=C(O)C(F)(F)F
Inhibition [1]: 96%
Inhibition [2]: 8%
Inhibition [3]: 34%

O=C(Nc1cccc(-c2ccc(-c3nc4ccccc4[nH]3)cc2)c1)Nc1ccc2c(c1)OCO2
Inhibition [1]: 90%
Inhibition [2]: 8%
Inhibition [3]: 20%

CCc1ccc(O)c(-c2cc(C(=O)Nc3cccnc3)[nH]n2)c1
Inhibition [1]: 98%
Inhibition [2]: 99%
Inhibition [3]: 0%

COc1cc2ncnc(Nc3ccc(OCc4ccccc4)c(I)c3)c2cc1OC.Cl
Inhibition [1]: 98%
Inhibition [2]: 62%
Inhibition [3]: 11%

O=C(NC1CCCCC1)N(Cc1cccc(-c2ccc(CNC3CCCC3)cc2)c1)C1CCN(Cc2ccccc2)CC1.O=C(O)C(F)(F)F
Inhibition [1]: 98%
Inhibition [2]: 89%
Inhibition [3]: 37%

Cc1ccc(Nc2ccnc(Nc3ccc(C)c(F)c3)n2)cc1O.Cl
Inhibition [1]: 100%
Inhibition [2]: 27%
Inhibition [3]: 4%

Cc1ccc(Oc2ccc(NC(=O)CNc3ccccc3N3CCCC3=O)cc2)cc1
Inhibition [1]: 98%
Inhibition [2]: 97%
Inhibition [3]: 14%

O=C(Nc1cccc(F)c1)NC1CCN(c2ccnc3cc(Cl)ccc23)CC1.O=C(O)C(F)(F)F
Inhibition [1]: 96%
Inhibition [2]: 37%
Inhibition [3]: 11%

O=C(Cc1ccccc1)NC(CCN1CCC(NC(=O)c2ccc(Cl)cc2)CC1)c1ccc(Cl)c(Cl)c1 (configuration not stated)
Inhibition [1]: 85%
Inhibition [2]: 23%
Inhibition [3]: 17%

CN(C)CCNCc1cccc(-c2ccc3c(Nc4ccc(Oc5ccccn5)cc4)ccnc3c2)c1
Inhibition [1]: 99%
Inhibition [2]: 100%
Inhibition [3]: 27%

CCNC1=NC2=C(CC(C(C)(C)C)CC2)C2(CCC(C(C)(C)C)CC2)S1.Cl (configuration not stated)
Inhibition [1]: 99%
Inhibition [2]: 99%
Inhibition [3]: 40%

CC(C)CCN1CCC(Oc2ccc(NC(=O)c3ccco3)cc2Cl)CC1.O=C(O)C(F)(F)F
Inhibition [1]: 95%
Inhibition [2]: 93%
Inhibition [3]: 1%

CCN(CC)S(=O)(=O)c1ccc(C(C)NC(=O)c2ccccc2COc2ccccc2)cc1 (configuration not stated)
Inhibition [1]: 100%
Inhibition [2]: 89%
Inhibition [3]: 0%

Fc1ccc2c(NN=Cc3ccc(Cl)cc3)ccnc2c1
Inhibition [1]: 100%
Inhibition [2]: 99%
Inhibition [3]: 7%

O=c1cc(NCCCNC2CCc3ccc(Cl)cc32)[nH]c2ccccc12 (configuration not stated)
Inhibition [1]: 92%
Inhibition [2]: 39%
Inhibition [3]: 0%

CN1CCN(CCCN(Cc2cccc(-c3ccc(CNCc4ccc5c(c4)OCO5)cc3)c2)C(=O)CCC2CCCC2)CC1.O=C(O)C(F)(F)F
Inhibition [1]: 98%
Inhibition [2]: 84%
Inhibition [3]: 91%

COc1cc2ncnc(Nc3ccc(OCc4ccccc4)c(C(F)(F)F)c3)c2cc1OC.Cl
Inhibition [1]: 100%
Inhibition [2]: 78%
Inhibition [3]: 8%

CC(=O)Oc1c(C2CCN(CCCCNC(=O)c3ccc(NC(=O)c4ccc(Cl)cc4)cc3)CC2)ccc2ccccc12
Inhibition [1]: 100%
Inhibition [2]: 92%
Inhibition [3]: 24%

CC(C)(C)c1cc(C(=O)N2CCN(c3ncnc4ccsc34)CC2)n(Cc2ccccc2)n1
Inhibition [1]: 95%
Inhibition [2]: 83%
Inhibition [3]: 2%

Cc1cc(-c2ccc(O)c(CNC3CCCCC3)c2)cnc1N
Inhibition [1]: 100%
Inhibition [2]: 100%
Inhibition [3]: 27%

COc1cc(OC)cc(C(=O)Nc2cccc(-c3cn4ccc(C)cc4n3)c2)c1
Inhibition [1]: 86%
Inhibition [2]: 45%
Inhibition [3]: 4%

CCOC(=O)c1cccc(NC(=O)Nc2cc(C)nc3ccccc23)c1
Inhibition [1]: 100%
Inhibition [2]: 90%
Inhibition [3]: 14%
